Common to all, as to experiment: DAPPL (digital affinity profiling via proximity ligation, sequencing); 10 mM Tris-HCl pH 7.5, 50 mM NaCl, 1 mM DTT, 4% glycerol, room temperature, 30 min; GST-TFs on glutathione beads, 16-mer random dsDNA library, 0.1% formaldehyde crosslink after washing; high values mean tight binding
Common to all, as to conditions: protein: recombinant; tags: N-terminal GST; dsDNA, one strand shown

In one test the target is T1, ERF (Homo sapiens, UniProt P50548 1-548).
T1 sequence: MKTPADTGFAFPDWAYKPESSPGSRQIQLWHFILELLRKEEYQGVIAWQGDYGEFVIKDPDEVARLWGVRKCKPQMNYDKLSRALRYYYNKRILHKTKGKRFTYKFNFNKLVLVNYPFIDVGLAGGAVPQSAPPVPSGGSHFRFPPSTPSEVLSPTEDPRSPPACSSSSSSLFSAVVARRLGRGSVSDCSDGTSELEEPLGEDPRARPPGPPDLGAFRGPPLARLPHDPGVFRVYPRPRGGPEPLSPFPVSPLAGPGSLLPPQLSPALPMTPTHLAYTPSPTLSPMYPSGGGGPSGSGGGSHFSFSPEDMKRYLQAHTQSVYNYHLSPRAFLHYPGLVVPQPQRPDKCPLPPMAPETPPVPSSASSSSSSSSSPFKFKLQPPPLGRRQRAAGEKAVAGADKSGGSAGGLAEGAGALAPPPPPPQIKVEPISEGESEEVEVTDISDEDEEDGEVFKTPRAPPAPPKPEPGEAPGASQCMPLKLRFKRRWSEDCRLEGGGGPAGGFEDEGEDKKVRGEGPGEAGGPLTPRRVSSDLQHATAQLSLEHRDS
The gist of the method: (§1)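 Beads coated with glutathione captured GST-fused human transcription factors that had been expressed in yeast, and the factors were then given DNA barcodes and pooled with a tag-only sample. The pools were incubated with 200 nmole of a random double-stranded 16-mer DNA library in Tris/NaCl/DTT/glycerol buffer for 30 min at room temperature, washed, crosslinked with 0.1% formaldehyde and proximity-ligated with BsaI/T4 ligase at 37 °C for 1 h. PCR amplification and Illumina NextSeq500 sequencing came last. Binding signal is each hexamer's read frequency for a factor divided by its frequency for the tag-only sample.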

A further test deals with T2, ETV3L (Homo sapiens, UniProt Q6ZN32 1-361).
T2 sequence: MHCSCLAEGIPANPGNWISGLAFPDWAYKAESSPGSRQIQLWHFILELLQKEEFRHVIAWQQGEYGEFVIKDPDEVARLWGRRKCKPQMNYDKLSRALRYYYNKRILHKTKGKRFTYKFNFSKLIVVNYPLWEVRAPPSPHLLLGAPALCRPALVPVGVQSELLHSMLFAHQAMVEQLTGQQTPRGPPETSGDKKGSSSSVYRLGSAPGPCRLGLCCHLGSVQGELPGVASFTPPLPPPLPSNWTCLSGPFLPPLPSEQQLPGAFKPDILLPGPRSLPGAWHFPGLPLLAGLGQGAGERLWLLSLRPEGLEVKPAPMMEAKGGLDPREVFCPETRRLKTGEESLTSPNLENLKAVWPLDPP
The gist of the method: as §1

A further test has as its target T3, ETS2 (Homo sapiens, UniProt P15036 1-469).
T3 sequence: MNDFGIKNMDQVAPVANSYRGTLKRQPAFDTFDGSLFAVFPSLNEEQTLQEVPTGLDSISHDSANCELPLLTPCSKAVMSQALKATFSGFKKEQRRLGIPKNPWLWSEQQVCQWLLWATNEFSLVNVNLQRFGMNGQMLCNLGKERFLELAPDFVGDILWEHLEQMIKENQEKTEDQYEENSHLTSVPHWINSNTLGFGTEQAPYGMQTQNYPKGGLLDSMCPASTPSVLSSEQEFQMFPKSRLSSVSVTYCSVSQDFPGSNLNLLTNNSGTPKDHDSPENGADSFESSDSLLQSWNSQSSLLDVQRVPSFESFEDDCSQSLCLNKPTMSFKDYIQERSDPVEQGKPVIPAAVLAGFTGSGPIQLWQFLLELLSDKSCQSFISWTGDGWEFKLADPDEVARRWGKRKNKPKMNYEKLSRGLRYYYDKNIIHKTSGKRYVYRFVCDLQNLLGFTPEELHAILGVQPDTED
The gist of the method:
as §1

For another test, the target named is T4, SPDEF (Homo sapiens, UniProt O95238 1-335).
T4 sequence: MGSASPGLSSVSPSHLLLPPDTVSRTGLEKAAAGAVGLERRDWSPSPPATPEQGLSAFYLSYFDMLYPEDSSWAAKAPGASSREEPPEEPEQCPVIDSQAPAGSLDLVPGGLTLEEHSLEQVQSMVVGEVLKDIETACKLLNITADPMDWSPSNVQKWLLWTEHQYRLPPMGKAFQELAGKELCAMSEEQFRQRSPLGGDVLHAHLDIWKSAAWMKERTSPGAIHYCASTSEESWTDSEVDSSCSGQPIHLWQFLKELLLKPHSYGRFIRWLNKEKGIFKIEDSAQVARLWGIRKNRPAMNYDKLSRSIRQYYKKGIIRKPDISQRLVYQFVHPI
The procedure, abridged: as §1

A further test has as its target T5, ETV7 (Homo sapiens, UniProt Q9Y603 1-341).
T5 sequence: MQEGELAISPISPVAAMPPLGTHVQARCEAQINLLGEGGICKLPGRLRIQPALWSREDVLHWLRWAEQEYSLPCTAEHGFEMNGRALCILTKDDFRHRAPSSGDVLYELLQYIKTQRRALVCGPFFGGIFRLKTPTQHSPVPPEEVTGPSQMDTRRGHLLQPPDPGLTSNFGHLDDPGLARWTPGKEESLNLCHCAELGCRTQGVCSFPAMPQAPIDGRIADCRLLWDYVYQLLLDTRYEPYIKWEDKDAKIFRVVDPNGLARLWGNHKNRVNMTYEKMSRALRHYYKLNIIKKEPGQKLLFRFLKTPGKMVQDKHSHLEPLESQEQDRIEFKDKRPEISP
The procedure, abridged:
as §1

The next test deals with T6, ELF5 (Homo sapiens, UniProt Q9UKW6-2 1-255).
T6 sequence: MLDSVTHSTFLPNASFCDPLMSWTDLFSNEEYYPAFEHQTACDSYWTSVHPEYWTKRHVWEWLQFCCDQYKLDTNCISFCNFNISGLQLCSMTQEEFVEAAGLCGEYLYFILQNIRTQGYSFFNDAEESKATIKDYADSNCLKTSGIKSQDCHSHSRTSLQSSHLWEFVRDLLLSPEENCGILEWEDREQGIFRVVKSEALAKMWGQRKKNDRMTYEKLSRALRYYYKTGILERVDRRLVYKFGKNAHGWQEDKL
The procedure, abridged:
as §1

The target in the next test is T7, ETV3 (Homo sapiens, UniProt P41162-2 1-143).
T7 sequence: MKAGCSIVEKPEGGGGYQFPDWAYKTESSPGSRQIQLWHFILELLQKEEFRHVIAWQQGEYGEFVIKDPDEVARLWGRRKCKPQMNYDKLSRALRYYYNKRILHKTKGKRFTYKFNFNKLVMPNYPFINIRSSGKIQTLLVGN
The procedure, abridged:
as §1

The target in another test is ETV6 (Homo sapiens, UniProt P41212 1-452). The procedure, abridged:
as §1

ETV6, sequence (P41212 whole entry): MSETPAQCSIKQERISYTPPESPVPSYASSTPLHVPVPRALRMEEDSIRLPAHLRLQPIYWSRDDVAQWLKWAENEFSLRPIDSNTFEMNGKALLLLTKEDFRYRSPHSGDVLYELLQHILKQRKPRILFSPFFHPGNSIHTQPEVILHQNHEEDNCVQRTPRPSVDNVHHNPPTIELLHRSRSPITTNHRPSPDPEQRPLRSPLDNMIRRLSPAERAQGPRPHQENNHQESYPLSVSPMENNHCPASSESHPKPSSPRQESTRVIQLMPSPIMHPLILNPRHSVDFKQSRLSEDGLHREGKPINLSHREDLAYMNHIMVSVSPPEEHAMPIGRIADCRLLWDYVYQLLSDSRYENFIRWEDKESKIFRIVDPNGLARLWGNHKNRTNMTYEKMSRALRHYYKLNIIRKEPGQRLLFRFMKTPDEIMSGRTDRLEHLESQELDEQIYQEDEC

For the sequence ACTGAC, the binding signal with ERF is 1.18 fold enrichment (6-mer frequency, TF over GST control); with ETV3L, 1.19 fold enrichment (6-mer frequency, TF over GST control); in the test with ETS2, 1.32 fold enrichment (6-mer frequency, TF over GST control); with SPDEF it was 1.18 fold enrichment (6-mer frequency, TF over GST control); with ETV7, 1.26 fold enrichment (6-mer frequency, TF over GST control); in the test with ELF5 it was 1.21 fold enrichment (6-mer frequency, TF over GST control). Also, the binding signal with ETV3 is 1.21 fold enrichment (6-mer frequency, TF over GST control); with ETV6, 1.19 fold enrichment (6-mer frequency, TF over GST control).

On to CTTTCT, for which the binding signal with ERF is 1.63 fold enrichment (6-mer frequency, TF over GST control); in the test with ETV3L, 1.5 fold enrichment (6-mer frequency, TF over GST control); with ETS2 it was 1.55 fold enrichment (6-mer frequency, TF over GST control); in the test with SPDEF, 1.44 fold enrichment (6-mer frequency, TF over GST control); in the test with ETV7, 1.46 fold enrichment (6-mer frequency, TF over GST control); with ELF5 it was 1.5 fold enrichment (6-mer frequency, TF over GST control). For the same sequence, the binding signal with ETV3 was 1.52 fold enrichment (6-mer frequency, TF over GST control); in the test with ETV6, 1.52 fold enrichment (6-mer frequency, TF over GST control).

As to ATTGCT, the binding signal with ERF is 1.15 fold enrichment (6-mer frequency, TF over GST control); with ETV3L, 1.25 fold enrichment (6-mer frequency, TF over GST control); with ETS2, 1.23 fold enrichment (6-mer frequency, TF over GST control); with SPDEF, 1.17 fold enrichment (6-mer frequency, TF over GST control); with ETV7, 1.43 fold enrichment (6-mer frequency, TF over GST control); in the test with ELF5 it was 1.18 fold enrichment (6-mer frequency, TF over GST control). Moreover, the binding signal was 1.11 fold enrichment (6-mer frequency, TF over GST control) in the test with ETV3 and 1.15 fold enrichment (6-mer frequency, TF over GST control) with ETV6.

With ACCCGC, the binding signal with ERF was 1.27 fold enrichment (6-mer frequency, TF over GST control); in the test with ETV3L, 1.34 fold enrichment (6-mer frequency, TF over GST control); with ETS2, 1.15 fold enrichment (6-mer frequency, TF over GST control); in the test with SPDEF it was 1.16 fold enrichment (6-mer frequency, TF over GST control); in the test with ETV7, 1.18 fold enrichment (6-mer frequency, TF over GST control); with ELF5 it was 1.25 fold enrichment (6-mer frequency, TF over GST control). Also, the binding signal is 1.28 fold enrichment (6-mer frequency, TF over GST control) with ETV3 and 1.32 fold enrichment (6-mer frequency, TF over GST control) with ETV6.

Take TGTAGC: the binding signal with ERF is 1.32 fold enrichment (6-mer frequency, TF over GST control); in the test with ETV3L, 1.13 fold enrichment (6-mer frequency, TF over GST control); with ETS2, 1.12 fold enrichment (6-mer frequency, TF over GST control); with SPDEF it was 1.2 fold enrichment (6-mer frequency, TF over GST control); with ETV7, 1.12 fold enrichment (6-mer frequency, TF over GST control); in the test with ELF5 it was 1.14 fold enrichment (6-mer frequency, TF over GST control). Besides, the binding signal in the test with ETV3 is 1.22 fold enrichment (6-mer frequency, TF over GST control); with ETV6 it was 1.12 fold enrichment (6-mer frequency, TF over GST control).

For the sequence CATATC, the binding signal with ERF was 1.42 fold enrichment (6-mer frequency, TF over GST control); with ETV3L, 1.38 fold enrichment (6-mer frequency, TF over GST control); in the test with ETS2, 1.36 fold enrichment (6-mer frequency, TF over GST control); in the test with SPDEF it was 1.76 fold enrichment (6-mer frequency, TF over GST control); in the test with ETV7, 1.24 fold enrichment (6-mer frequency, TF over GST control); with ELF5, 1.32 fold enrichment (6-mer frequency, TF over GST control). In addition, the binding signal in the test with ETV3 is 1.32 fold enrichment (6-mer frequency, TF over GST control); with ETV6 it was 1.26 fold enrichment (6-mer frequency, TF over GST control).

Turning to CACCTT, the binding signal with ERF is 1.33 fold enrichment (6-mer frequency, TF over GST control); with ETV3L, 1.14 fold enrichment (6-mer frequency, TF over GST control); with ETS2, 1.24 fold enrichment (6-mer frequency, TF over GST control); in the test with SPDEF, 1.31 fold enrichment (6-mer frequency, TF over GST control); with ETV7, 1.12 fold enrichment (6-mer frequency, TF over GST control); with ELF5, 1.21 fold enrichment (6-mer frequency, TF over GST control). The binding signal in the test with ETV3 was 1.31 fold enrichment (6-mer frequency, TF over GST control); with ETV6, 1.25 fold enrichment (6-mer frequency, TF over GST control).

Values taken from publication PMC7862700, “An all-to-all approach to the identification of sequence-specific readers for epigenetic DNA modifications on cytosine”.
